Rows were chosen to be rich in hits. Some 2.6% of all compounds tested hit in one or more screens of this group.
Peg3 prom inh: Peg3 promoter activity inhibition; actives 1.7% (n = 360,000); HeLa PEG-Prom luciferase reporter, luminescence, overnight; inhibition, % at 20 µM;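 active = inhibition of at least 50% at 20 µM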
KKLEB cytotox: counter-screen for CF NF-kB inhibitors: cytotoxicity; KKLEB CF airway cells viability, ATPlite luminescence, overnight; active compounds read low; cells stimulated with P. aeruginosa culture filtrate; activity change (cytotoxicity), % at 5 µM; actives 0.36% (n = 360,000);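 active = corrected activity change at or below -50% at 5 µM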
Shn3 3UTR inh: inhibitors of Schnurri-3 3'UTR reporter in osteoblasts; Clone20 osteoblast Shn3 3'UTR firefly luciferase, 24 h; inhibition, % at 12.5 µM; actives 0.52% (n = 360,000); AID 588674;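 active = mean inhibition of at least 75% with every replicate also reaching 75%; inconclusive = mean inhibition at least 75% but some replicate below; inactive = mean inhibition below 75%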;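 also: 0% = median of neutral control wells and 100% = pilot-screen positive control compound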
CF NFkB block: cystic fibrosis NF-kB activation inhibition | KKLEB NF-kB-GFP reporter, PAF-induced, GFP fluorescence overnight | inhibition, % at 5 µM | actives 0.86% (n = 360,000);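 active = at least 50% inhibition at 5 µM, scaled per plate between neutral and stimulator controls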;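 also: PAF is a Pseudomonas aeruginosa culture filtrate used as stimulus; plate controls were PAF-stimulated DMSO wells for no effect and unstimulated DMSO wells for full effect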
HIF-2a inh: blocks HIF-2a reporter activity; 786-0 RCC cells HIF-2a reporter, luciferase luminescence, overnight; inhibition, % at 18.8 µM; actives 0.72% (n = 360,000);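 active = inhibition of the luminescence signal of 40% or more relative to plate controls, in a single-dose primary screen at 18.75 µM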
* hit, by the source's call; ? = inconclusive; / = no result shown.

SMILES	Peg3 prom inh	KKLEB cytotox	Shn3 3UTR inh	CF NFkB block	HIF-2a inh
C[C@H](NC(=O)N1CCn2c1nc1ccccc12)C(=O)NCc1ccc(F)cc1	-1	-12	7	17	11
CCc1ccc(NC(=O)C2CCN(S(=O)(=O)c3ccc4c(c3)NC(=O)C(C)S4)CC2)cc1 (stereo not drawn)	35	-1	90*	14	5
C[C@H](NC(=O)c1ncn2c1c(=O)[nH]c1ccccc12)c1ccccc1	-1	-5	-28	2	-4
COc1ccc(C(O)c2nc(-c3cccc(F)c3)cs2)cc1 (stereo not drawn)	-32	-37	82*	-5	-49
C=CCn1c(=O)/c(=C/c2cc(OC)c(OC)c(OC)c2)s/c1=C(/C#N)c1nc2ccccc2n1C	30	-50*	-6	5	12
O=C1c2ccc3c4c(ccc(c24)C(=O)N1c1cccc(O)c1)C(=O)N(c1cccc(O)c1)C3=O	22	-11	/	51*	13
Cc1cc(NC(=O)COC(=O)C2COc3ccccc3O2)no1 (stereo not drawn)	64*	-4	6	-5	11
CCOc1ccccc1NC(=O)c1sc2ncn(CC(=O)N3CCOCC3)c(=O)c2c1C	12	-3	-10	15	-2
Cc1cccc(Cn2nc(-n3cccc3)c3c(C)cc(C)nc32)c1	0	0	-13	3	4
Cc1cc(C)c(C(=O)c2cccs2)c(C)c1	-17	12	-17	-42	11
COC(=O)c1ccccc1NC(=O)CSCC(=O)Nc1ccccc1	11	-69*	13	-4	23
CC(C)C[C@@H](CN1C(=O)C(=O)NC[C@@H]1CC(C)C)NC(=O)Cc1ccccc1	-4	4	75	9	7
Cc1ccccc1CN(C)C(C)C(=O)NCc1ccccc1 (stereo not drawn)	5	-3	5	-4	10
O=C(Cn1cncn1)c1ccccc1Br	2	7	-6	-15	16
CCOc1ccc(C(=O)c2ccccc2C(=O)O)cc1OCC	3	5	-5	-2	10
C=CCNC(=S)N/N=C/c1cn(-c2ccccc2)nc1-c1ccc(OC)cc1	-14	-53*	-12	53*	8
Cc1cc2c(cc1C)N(Cc1ccc(Cl)cc1)C1=NCCCN12	57*	3	46	5	20
C[C@@H]1C[C@H]2[C@@H]3CCC4=CC(=O)C=C[C@]4(C)[C@@]3(F)[C@@H](O)C[C@]2(C)[C@H]1C(=O)CO	-6	10	0	72*	31
CCOC(=O)NC(=O)/C(C#N)=C\NNc1ncc(C(F)(F)F)cc1Cl	13	0	-6	-13	11
Cc1nonc1CN(C)C(=O)c1ccc(OC2CCN(C(=O)c3cccnc3)CC2)cc1	17	10	-11	-4	13
COc1ccc(C=CC(=O)c2ccc3cc(OC)c(OC)cc3c2)cc1OC	92*	-13	55	36	3
Cc1cc(N2CCCC2)nc2ccc(NC(=S)NCCCN3CCC(C)CC3)cc12	98*	-1	15	-24	18
C#CCN(C[C@@H]1[C@@H](OC(=O)NCC2CCCCC2)[C@@H](OC(=O)NCC2CCCCC2)Cn2c(=O)n(CCCCCC)c(=O)n21)S(=O)(=O)c1ccc(C)cc1	12	2	33	-17	2
COc1ccc(Cl)cc1N/C(N)=N/c1nc(C)cc(=O)[nH]1	-15	-4	-2	6	3
Cc1nn(C)c(C)c1NC(=O)CSc1nc(-c2ccccc2Cl)nc2c1cnn2-c1ccccc1	65*	-12	8	29	18
CN(CC(O)COc1ccc(OCC(O)CN(C)C2CCCCC2)cc1)C1CCCCC1 (stereo not drawn)	83*	-15	5	26	19
COc1ccc(C(=O)NC(=S)Nc2cc3oc4ccccc4c3cc2OC)cc1	5	-41	4	33	-3
CCCCCCCCn1c2c(c(=N)c3ccccc31)CCC2	86*	-26	91*	34	4

Source: PubChem BioAssay (several laboratories)
